Laboratory results taken from PubChem BioAssay AID652048 (National Center for Advancing Translational Sciences (NCATS), 2013).
“And” between values parts separate entries of the source, which are not always exact repeats. Equal values may be shown once. In all, about 410,000 compounds went through this assay and about 2,400 (0.59%) were called active. This is one part of a sample in which actives are shown more often than they occur. Cut-off read from the data, not from the text of the source: active = max activation above about 30%; inactive = the rest.

biological target: D(3) dopamine receptor (Homo sapiens) (UniProt P35462); test: qHTS of D3 Dopamine Receptor Agonist: qHTS; details: D3R DiscoveRx beta-arrestin cells, luminescence, 90 min; active compounds read high; note: 0% is about no effect
Source text: D3 DARs represent a very important target for the treatment of several neuropsychiatric disorders. Indeed, one of the most promising therapeutic applications for the D3 DAR is in the area of addiction and related disorders. […] These findings have been observed with a number of addictive substances including cocaine, amphetamine, nicotine, and alcohol. […] Antagonism of the D3 DAR may also be therapeutic in the treatment of schizophrenia or psychosis. […] Since the D3 DAR is expressed in areas of the CNS associated with the control of mood and emotion, it has been hypothesized that selective antagonism of the D3 DAR may be effective in treating psychosis without inducing the motor side effects typically seen with D2 DAR antagonists.
This part of the project aims to discover novel agonist.
NIH Chemical Genomics Center [NCGC]
NIH Molecular Libraries Probe Centers Network [MLPCN]
Assay Submitter (PI): David Sibley, NINDS
Freshly passaged cells are plated in 1536 well white, solid bottom plates at a density of 1500 cells/well in 3microl of complete media. After an overnight incubation at 37 degrees C in 5% CO2, cells are loaded with 23nl of test compound from the compound library (as well as dopamine controls) using a 1536 pintool and incubated at 37 degrees C for 90 minutes. Two microliters of DiscoveRx reagent is then added to all cells, and they are incubated for an additional 30 - 60 minutes at room temperature. Following incubation, luminescence is measured on a ViewLux CCD-based luminometer reader using a 20 sec exposure time.

D(3) dopamine receptor (Homo sapiens), sequence (P35462 whole entry, looked up): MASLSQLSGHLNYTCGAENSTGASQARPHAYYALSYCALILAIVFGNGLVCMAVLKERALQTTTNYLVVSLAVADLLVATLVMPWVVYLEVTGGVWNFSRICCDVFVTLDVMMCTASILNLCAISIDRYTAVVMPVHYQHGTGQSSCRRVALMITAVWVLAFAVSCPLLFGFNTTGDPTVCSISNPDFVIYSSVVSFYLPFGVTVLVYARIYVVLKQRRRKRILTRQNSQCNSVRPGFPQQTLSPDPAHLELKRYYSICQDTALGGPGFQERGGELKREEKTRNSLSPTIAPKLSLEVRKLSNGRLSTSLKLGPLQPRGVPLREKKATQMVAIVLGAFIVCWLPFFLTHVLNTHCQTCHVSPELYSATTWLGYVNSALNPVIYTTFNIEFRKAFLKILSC

| SMILES | max activation |
| --- | --- |
| COc1cc(C[C@H](C)N)c(OC)cc1Br | -14.5% (inactive) |
| O=P1(N(CCCl)CCCl)NC(OO)CCO1 (stereo not given) | 1.75% (inactive) |
| C#C[C@]1(OC(=O)CCCCCC)CC[C@H]2[C@@H]3CCC4=CC(=O)CC[C@@H]4[C@H]3CC[C@@]21C | 26.4% (inactive) |
| O=C1C[C@@H]2OCC=C3CN4CC[C@]56c7ccccc7N1[C@H]5[C@H]2[C@H]3C[C@H]46 (tested in a mixture with another compound) | 11.4% (inactive) and 8.18% (inactive) |
| COC1C(O)C(C)OC(OC2CCC3(C=O)C(CCC4C3CCC3(C)C(C5=CC(=O)OC5)CCC43O)C2)C1O (stereo not given) | 1.37% (inactive) |
| O=c1[nH]c(CN2CC=C(c3ccccc3)CC2)nc2scc(-c3cccs3)c12 | 53.9% (active) |
| C[C@]12CC[C@H](O)C[C@H]1CC[C@@H]1C2CC[C@]2(C)[C@@H](C3=CC(=O)OC3)[C@@H](O)C[C@]12O (stereo not given in full) | 51.5% (active) |
| CCCCC1C(=O)NC(=O)N(C2CCCCC2)C1=O (stereo not given) | -3.28% (inactive) |
| O=S(=O)(O)C(F)(F)C(F)(F)C(F)(F)C(F)(F)F | -6.51% (inactive) |
| COC12CC[C@@]3(C[C@@H]1C(C)(O)C(C)(C)C)[C@H]1Cc4ccc(O)c5c4[C@@]3(CCN1CC1CC1)[C@H]2O5 (stereo not given in full) | 6.77% (inactive) |
